Compound activity deposited in PubChem BioAssay by Sanford-Burnham Center for Chemical Genomics.
Sampled rows, rich in hits. Any-hit rate of the full collection: about 31%.
CYP2C19 activ: activators of human cytochrome P450 2C19; P33261; recombinant CYP2C19, luciferin-H EGE luminescence; active compounds read high; 0 = fully inhibited enzyme, 1 = untreated enzyme; activation factor at 5 µM; 96,000 tested, under 10 active;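 active = activation factor of at least 2 at 5 µM in the primary screen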;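 note: 0 = wells with 2.5 mM tranylcypromine and 1 = vehicle-only wells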
CYP2C9 act: CYP2C9 (human) activation | recombinant CYP2C9, luciferin-H conversion, luminescence; active compounds read high; factor 1 = untreated enzyme, 0 = blocked | activation factor at 5 µM | P11712 | 96,000 compounds, 1.4% hits;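 active = activation factor of 2 or more for CYP2C9 at a 5 µM dose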;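 note: 0 = sulfaphenazole-blocked wells and 1 = vehicle-only wells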
Target sequence (P11712 whole entry, looked up): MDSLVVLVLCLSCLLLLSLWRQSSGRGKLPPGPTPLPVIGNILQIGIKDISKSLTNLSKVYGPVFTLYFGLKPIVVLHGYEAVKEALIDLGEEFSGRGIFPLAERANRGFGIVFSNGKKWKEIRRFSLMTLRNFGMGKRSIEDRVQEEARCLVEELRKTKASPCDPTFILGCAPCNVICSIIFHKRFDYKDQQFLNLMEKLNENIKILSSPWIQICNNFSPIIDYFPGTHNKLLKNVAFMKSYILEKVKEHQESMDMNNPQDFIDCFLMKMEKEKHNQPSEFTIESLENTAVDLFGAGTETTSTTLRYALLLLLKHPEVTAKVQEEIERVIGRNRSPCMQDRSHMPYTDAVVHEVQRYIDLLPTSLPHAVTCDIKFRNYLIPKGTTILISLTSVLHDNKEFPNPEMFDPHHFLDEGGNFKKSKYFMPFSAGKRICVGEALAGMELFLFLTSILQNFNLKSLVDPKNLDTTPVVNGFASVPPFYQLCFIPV
CYP2C19 inh: human CYP2C19 inhibition. 96,000 compounds, 21% hits. AID 778. P33261. CYP2C19 Supersomes, luciferin-H EGE luminescence, 30 min. inhibition, % at 5 µM;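 active = CYP2C19 inhibition above a set limit at 5 µM in the primary screen, cut at about 50% in these data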;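 note: plate controls were negative control wells for no effect and 2.5 mM tranylcypromine positive control for full effect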
CYP2C9 inhib: inhibitors of human CYP2C9. P11712. CYP2C9 Supersomes, luciferin-H conversion, luminescence. inhibition, % at 5 µM. 96,000 compounds, 20% hits;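 active = blocking of liver enzyme CYP2C9 beyond about 50% at 5 µM, limit read from the data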
* = called active by the depositor.

SMILES	CYP2C19 activ	CYP2C9 act	CYP2C19 inh	CYP2C9 inhib
O=C(CSc1nnc(-c2ccncc2)n1CC1CCCO1)Nc1cccc(O)c1 (stereo not drawn)	0.6	0.3	36	67*
O=C(CCS(=O)(=O)c1ccc(Br)cc1)N1CCN(c2ccccc2Cl)CC1	0.3	1	71*	-2
O=C(COc1ccccc1)Nc1nn[nH]n1	1	0.9	-3	7
CCc1ccc(OCC(=O)NC(NC(=S)Nc2ccc(C)cc2C)C(Cl)(Cl)Cl)cc1 (stereo not drawn)	0.5	0.4	54*	57*
O=[N+]([O-])c1cccc(/C=N/Nc2cc(Cl)nc(-c3ccccc3)n2)c1	1	0.8	4	18
CCCCNC(=O)NS(=O)(=O)c1ccc(NS(=O)(=O)c2ccccc2)cc1	1	0.4	-2	55*
COc1ccc(CCC(=O)Nc2ccc(Br)cn2)cc1	0.2	0.8	81*	21
Cn1c(=O)c2ncn(CC(=O)Nc3cccc(-c4nc5ccccc5s4)c3)c2n(C)c1=O	0.8	0.5	22	50*
Cc1ccccc1OCc1nnc(SCC(=O)Nc2ccc(N3CCOCC3)c(Cl)c2)n1C	0.4	0.8	58*	23
Cc1ccc(S(=O)(=O)/N=S(\C)CC2CC2(Cl)Cl)cc1 (stereo not drawn)	0.4	1.6	58*	-60
CCOC(=O)N1CCN(C(=O)CN(c2ccc(OCC)cc2)S(C)(=O)=O)CC1	1.1	1.3	-8	-27
COC(=O)c1ccc(C2C(C(C)=O)=C(O)C(=O)N2CCO)cc1 (stereo not drawn)	1	1	0	3
CCOC(=O)C1(C(F)(F)F)N=C(c2cccnc2)OC(N2CCOCC2)=N1 (stereo not drawn)	1.1	0.9	-5	10
Cc1ccc(OCC(=O)OCc2c(C)noc2C)cc1C	0.7	0.8	29	16
Cc1c(NC(=O)CSc2ccccc2C(=O)Nc2cccnc2)c(=O)n(-c2ccccc2)n1C	1.1	0.9	-6	9
COCCSc1nnc(NS(=O)(=O)Cc2ccccc2)s1	0.9	0.3	6	68*
CCOC(=O)Cc1csc(NC(=O)CSc2nnnn2-c2ccc(CC)cc2)n1	0.1	0.2	88*	77*
CC(=O)c1cc(F)c(N2CCN(C(=O)c3ccco3)CC2)cc1C	0.4	0.7	60*	25
COC(=O)c1cc(C(=O)OC)cc(N2C(=O)CN=C2Nc2nc(C)cc(C)n2)c1	1	1	1	-1
CCC(C)NC(=O)CSc1ncccc1C(=O)O (stereo not drawn)	1	1	-4	2
O=C(Cc1ccccc1)Nc1nnc(-c2cccs2)s1	0.9	0.9	8	12
Cc1nc(SCc2nc3ccccc3[nH]2)c2oc3ccccc3c2n1	0.7	0.1	32	91*
CC(C)OC(=O)CSc1nnc2n1C(C)(C)Cc1ccccc1-2	0.5	0.5	49	53*
O=C1CN(C(=O)COC(=O)CCC(=O)c2ccc3c(c2)OCCO3)c2ccccc2N1	0.9	1.1	11	-10
O=c1[nH]c2cc3c(cc2cc1CN(CCc1ccccc1)Cc1nnnn1CC1CCCO1)OCO3 (stereo not drawn)	1	1	4	-3
SMILES	CYP2C19 activ	CYP2C9 act	CYP2C19 inh	CYP2C9 inhib
COc1ccc(CCNC(=O)c2cc(-c3cc(C)ccc3O)n[nH]2)cc1OC	0.6	0.2	36	80*
N#Cc1c(NC(=O)CCn2cnc3ccccc3c2=O)oc(-c2ccccc2)c1-c1ccccc1	0.2	0	81*	96*
COc1ccc(C(=O)NCCSCc2ccc(C)cc2)cc1	0.4	0.5	55*	53*
Cc1cc(C)cc(N(CC(=O)NCC2CCCO2)C(=O)CN2C(=O)COc3ccccc32)c1 (stereo not drawn)	0.8	0.5	21	49
CCCCC(=O)Nc1ccc(C(=O)NN2C(=O)c3ccccc3C2=O)cc1	0.9	0.7	6	29
COc1ccccc1N1CCN(C(=O)C2C3C=CC4(CN(Cc5ccccc5Cl)C(=O)C24)O3)CC1 (stereo not drawn)	1	1.1	-5	-11
COc1ccc(N2CCN(C(=O)c3ccc(NS(=O)(=O)c4ccc(F)c(F)c4)cc3)CC2)cc1	0.8	0.1	24	93*
CCNC(=O)COc1ccc(S(=O)(=O)Nc2ccccc2)cc1	0.6	0.4	39	62*
CCOc1ccc(OCC)c(S(=O)(=O)N2CCCCC2)c1	0.2	0.6	81*	40
CC(=O)c1ccc(N2CCN(C(=O)CCCn3c(=S)[nH]c4cc5c(cc4c3=O)OCO5)CC2)cc1	0.9	0.5	5	48
COc1ccc(C(=O)Nc2cccc(OC)c2)cc1	0.5	0.8	48	18
N#Cc1cnc2sc3ccccc3n2c1=N	0.8	0.1	19	89*
Cc1c(NC(=O)Cn2nc(C(F)(F)F)c3c2CCCC3)c(=O)n(-c2ccccc2)n1C	1.1	1.1	-15	-14
CC(CN1CCCCC1)OC(=O)Cc1ccc(Cl)cc1 (stereo not drawn)	0.4	0.9	60*	6
Clc1ccc(SCCCCn2ccnc2)cc1	0	0	100*	100*
CCCC(C)NC(=O)COC(=O)c1ccc(Cl)c(S(N)(=O)=O)c1 (stereo not drawn)	0.9	1.3	7	-34
Cc1ccc(C2CC(c3ccc(Cl)cc3)=NNC2=O)cc1 (stereo not drawn)	0.2	0.6	85*	38
O=C(NCc1cccs1)C1CCCN(c2nc3ccccc3o2)C1 (stereo not drawn)	0.6	0.9	39	13
CC1CC(C)CN(C(=O)COC(=O)CNS(=O)(=O)/C=C/c2ccccc2)C1 (stereo not drawn)	0.9	1	10	0
O=C(CSc1nnc(-c2ccccc2Br)o1)Nc1cccc2ccccc12	0.9	0.9	12	9
Cc1cccc(-n2ncc3c(N4CCC(C)CC4)ncnc32)c1	0.3	0	71*	96*
Cc1nnc(NC(=O)C2(c3ccccc3)CCOCC2)s1	0.5	0.8	50*	18
COc1cccc(C2=Nn3c(nnc3-c3ccccc3O)SC2)c1	0.6	0.3	43	69*
CCN(C(=O)c1cc(Cl)ccc1OC)C1CCCCC1	0.1	0	95*	96*
O=C(COc1ccccc1)Nc1ccc(S(=O)(=O)NCc2ccco2)cc1	0.8	0.5	17	51*
SMILES	CYP2C19 activ	CYP2C9 act	CYP2C19 inh	CYP2C9 inhib
OCCNc1nc2ccccc2n1-c1ccccc1	0.6	0.8	39	15
COc1cnc(SCc2ccc(Cl)cc2Cl)nc1Cl	0.9	1	9	4
Fc1cccc(Cl)c1CNC(c1ccccc1)c1ccccc1	0.9	0.7	10	31
CC(CNC(=O)C1CCCCC1C(=O)O)c1ccccc1 (stereo not drawn)	1.1	0.9	-7	8
COc1ccc(-n2c(Cc3cccn3C)nnc2SCC(=O)Nc2ccccc2C)cc1	0.8	0.7	18	31
CCOC(=O)Cc1csc(NC(=O)c2c(O)c3ccccc3n(C)c2=O)n1	1	1.2	-4	-22
